Holding throughout (assay): cell viability relative to vehicle control; higher = less cytotoxic
What all share (conditions): 10 µM

One assay relates to K562. The method, boiled down:
(§1)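 CRISPR-edited mutant clones and isogenic wild-type clones from four leukaemia lines were screened against Selleck bioactive, kinase and epigenetic probe libraries, with identity-inconsistent compounds excluded. Each compound was acoustically dispensed at a single 10 µM dose into 384-well plates holding 2000 cells in 50 µL medium per well. After 48 h the supernatant was removed and CellTiter-Glo luminescence was read. Viability was expressed as percent of the on-plate vehicle control and analysed in Genedata Screener.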

The test system of another assay is MARIMO. The method, boiled down: as §1
A further assay deals with MOLM14. In short, it runs like this: as §1
Another assay relates to OCI-AML2. The method, boiled down:
as §1

Several values for one entry are separate records, joined by “and”; a condition that tells them apart may be missing. Identical values can stand only once.

For `Clc1ccc(C(Cn2ccnc2)OCc2ccc(Sc3ccccc3)cc2)c(Cl)c1` (configuration not stated) [Fenticonazole nitrate], the cell viability (in general, a read-out of living cells in per cent, often relative to untreated cells) in the assay on K562 (SRSF2 genotype: SRSF2 P95H/wt) was 76.5% and 67.7%; with K562 (SRSF2 genotype: SRSF2 wt/wt), 63.8%; in the assay with MARIMO (SRSF2 genotype: SRSF2 P95H/wt), 62.4%; with MARIMO (SRSF2 genotype: SRSF2 wt/wt), 78%; with MOLM14 (SRSF2 genotype: SRSF2 P95H/wt), 70.6%; in the assay with MOLM14 (SRSF2 genotype: SRSF2 wt/wt) it was 73%. Besides, the cell viability with OCI-AML2 (SRSF2 genotype: P95H/wt) stood at 63.3%; in the assay on OCI-AML2 (SRSF2 genotype: wt/wt), 69.1%.
`CC(C)CCCC(C)CCCC(C)CCCCC(C)CCCC(C)CCCC(C)C` (configuration not stated) [Squalane]: the cell viability with K562 (SRSF2 genotype: SRSF2 P95H/wt) is 109% and 97%; in the assay with K562 (SRSF2 genotype: SRSF2 wt/wt), 108%; in the assay on MARIMO (SRSF2 genotype: SRSF2 P95H/wt) it was 105%; with MARIMO (SRSF2 genotype: SRSF2 wt/wt) it was 106%; in the assay on MOLM14 (SRSF2 genotype: SRSF2 P95H/wt), 103%; in the assay on MOLM14 (SRSF2 genotype: SRSF2 wt/wt), 108%. The results for the cell viability in the assay on OCI-AML2 (SRSF2 genotype: P95H/wt) and with OCI-AML2 (SRSF2 genotype: wt/wt) were 103% and 100%, respectively.
Take `O=Cc1ccc(CO)o1` [5-Hydroxymethylfurfural]: the cell viability in the assay with K562 (SRSF2 genotype: SRSF2 P95H/wt) was 91.8% and 86.8%; in the assay with K562 (SRSF2 genotype: SRSF2 wt/wt) it was 84%; in the assay on MARIMO (SRSF2 genotype: SRSF2 P95H/wt) it was 85%; in the assay with MARIMO (SRSF2 genotype: SRSF2 wt/wt), 95.1%; in the assay with MOLM14 (SRSF2 genotype: SRSF2 P95H/wt), 86.9%; in the assay with MOLM14 (SRSF2 genotype: SRSF2 wt/wt) it was 91.3%. Also, the cell viability in the assay with OCI-AML2 (SRSF2 genotype: P95H/wt) came out at 85.6%; in the assay on OCI-AML2 (SRSF2 genotype: wt/wt) it was 92.7%.
Regarding `O=C(c1ccc(Cl)cc1)N(Cc1ccccc1)C1CCCCC1`, the cell viability with K562 (SRSF2 genotype: SRSF2 P95H/wt) was 86.1% and 92.9%; with K562 (SRSF2 genotype: SRSF2 wt/wt), 92.3%; in the assay with MARIMO (SRSF2 genotype: SRSF2 P95H/wt), 75.2%; in the assay with MARIMO (SRSF2 genotype: SRSF2 wt/wt) it was 84.1%; in the assay with MOLM14 (SRSF2 genotype: SRSF2 P95H/wt) it was 78.1%; in the assay on MOLM14 (SRSF2 genotype: SRSF2 wt/wt) it was 94.6%. For the same compound, the cell viability with OCI-AML2 (SRSF2 genotype: P95H/wt) was 72.5%; in the assay with OCI-AML2 (SRSF2 genotype: wt/wt), 81.8%.
Turning to `Nc1nc(CC(=O)Nc2ccc(CCNC[C@H](O)c3ccccc3)cc2)cs1` [Mirabegron (YM178)], the cell viability in the assay with K562 (SRSF2 genotype: SRSF2 P95H/wt) was 102% and 111%; in the assay on K562 (SRSF2 genotype: SRSF2 wt/wt) it was 107%; with MARIMO (SRSF2 genotype: SRSF2 P95H/wt), 103%; in the assay with MARIMO (SRSF2 genotype: SRSF2 wt/wt), 114%; with MOLM14 (SRSF2 genotype: SRSF2 P95H/wt), 101%; in the assay on MOLM14 (SRSF2 genotype: SRSF2 wt/wt) it was 103%. Moreover, the values for the cell viability in the assay on OCI-AML2 (SRSF2 genotype: P95H/wt) and in the assay with OCI-AML2 (SRSF2 genotype: wt/wt) were 110% and 93.1%, respectively.
On to `CCOC(=O)c1ccc(N2NC(=O)C(=Cc3ccc([N+](=O)[O-])o3)C2=O)cc1`, for which the cell viability in the assay on K562 (SRSF2 genotype: SRSF2 P95H/wt) is 95.6% and 99.7%; in the assay on K562 (SRSF2 genotype: SRSF2 wt/wt), 96%; in the assay on MARIMO (SRSF2 genotype: SRSF2 P95H/wt), 95.8%; with MARIMO (SRSF2 genotype: SRSF2 wt/wt) it was 90.9%; in the assay on MOLM14 (SRSF2 genotype: SRSF2 P95H/wt) it was 90.8%; with MOLM14 (SRSF2 genotype: SRSF2 wt/wt), 94.9%. For the same compound, the cell viability with OCI-AML2 (SRSF2 genotype: P95H/wt) stood at 102%; in the assay on OCI-AML2 (SRSF2 genotype: wt/wt), 107%.
As to `CCOC(=O)c1ncn2c1CN(C)C(=O)c1cc(F)ccc1-2` [Flumazenil], the cell viability in the assay on K562 (SRSF2 genotype: SRSF2 P95H/wt) was 107% and 101%; in the assay on K562 (SRSF2 genotype: SRSF2 wt/wt) it was 108%; in the assay on MARIMO (SRSF2 genotype: SRSF2 P95H/wt), 95.9%; in the assay with MARIMO (SRSF2 genotype: SRSF2 wt/wt), 107%; with MOLM14 (SRSF2 genotype: SRSF2 P95H/wt), 106%; in the assay with MOLM14 (SRSF2 genotype: SRSF2 wt/wt), 101%. The results for the cell viability with OCI-AML2 (SRSF2 genotype: P95H/wt) and in the assay on OCI-AML2 (SRSF2 genotype: wt/wt) were 94% and 103%, respectively.
Consider `COc1cc(C(=O)NC2CCCNC2)cc(OC)c1OC` (configuration not stated) [Troxipide], for which the cell viability is 98.2% and 99.3% in the assay on K562 (SRSF2 genotype: SRSF2 P95H/wt); 101% in the assay with K562 (SRSF2 genotype: SRSF2 wt/wt); 102% with MARIMO (SRSF2 genotype: SRSF2 P95H/wt); 106% in the assay with MARIMO (SRSF2 genotype: SRSF2 wt/wt); 103% in the assay with MOLM14 (SRSF2 genotype: SRSF2 P95H/wt); 100% with MOLM14 (SRSF2 genotype: SRSF2 wt/wt). Moreover, the cell viability in the assay with OCI-AML2 (SRSF2 genotype: P95H/wt) is 99.7%; in the assay with OCI-AML2 (SRSF2 genotype: wt/wt) it was 105%.
Regarding `Nc1ncnc2c1nc(Br)n2[C@@H]1O[C@@H]2COP(=O)(O)O[C@H]2[C@H]1O` [8-Bromo-cAMP], the cell viability in the assay with K562 (SRSF2 genotype: SRSF2 P95H/wt) is 66.5% and 72.5%; with K562 (SRSF2 genotype: SRSF2 wt/wt) it was 66.5%; in the assay with MARIMO (SRSF2 genotype: SRSF2 P95H/wt), 86.2%; in the assay on MARIMO (SRSF2 genotype: SRSF2 wt/wt), 96.1%; with MOLM14 (SRSF2 genotype: SRSF2 P95H/wt), 65.9%; in the assay on MOLM14 (SRSF2 genotype: SRSF2 wt/wt), 60%. Further, the results for the cell viability with OCI-AML2 (SRSF2 genotype: P95H/wt) and with OCI-AML2 (SRSF2 genotype: wt/wt) were 79.8% and 93.2%, respectively.
